# From PubChem
# GPR151 activ – human GPR151 activation. AID 1508602. activation, % at 11.2 µM. PathHunter beta-arrestin GPR151 cells, luminescence. 1% of 650,000 active. Q8TDV0; in the data active = activation above about 4.9%;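 note: 0% = median of compound wells and 100% = cells with positive control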
# MITF inh – blocks human microphthalmia-associated transcription factor; O75030; AlphaScreen MITF homodimerization, bead proximity signal; inhibition, % at 2.6 µM; 0.91% of 650,000 active; AID 1259374; in the data active = inhibition above about 50%;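 note: 0% = vehicle wells with protein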
# Target sequence (O75030 whole entry, looked up): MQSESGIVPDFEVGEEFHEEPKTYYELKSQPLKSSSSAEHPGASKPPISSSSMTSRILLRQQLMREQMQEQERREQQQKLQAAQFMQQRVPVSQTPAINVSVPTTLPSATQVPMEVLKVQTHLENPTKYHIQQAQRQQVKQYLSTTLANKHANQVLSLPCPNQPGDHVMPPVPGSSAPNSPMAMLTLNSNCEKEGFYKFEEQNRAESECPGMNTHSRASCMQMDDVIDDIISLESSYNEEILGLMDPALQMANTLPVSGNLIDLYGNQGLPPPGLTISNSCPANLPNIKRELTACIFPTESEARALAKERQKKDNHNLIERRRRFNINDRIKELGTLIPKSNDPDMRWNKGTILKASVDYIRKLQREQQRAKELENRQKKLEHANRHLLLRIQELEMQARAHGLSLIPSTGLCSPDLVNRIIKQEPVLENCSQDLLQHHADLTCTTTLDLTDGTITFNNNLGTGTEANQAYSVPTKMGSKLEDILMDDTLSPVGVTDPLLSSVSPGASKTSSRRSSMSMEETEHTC
# FBW7 activator – activators of human E3 ligase FBW7; Q969H0; AlphaScreen FBW7–phospho-cyclin E peptide binding, activator screen; normalized activity (activation), % at 26.1 µM; 0.13% of 650,000 active; in the data active = normalized activity above about 1.9%;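 note: purified mutant Fbw7 with reduced substrate affinity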
# TEAD-YAP block – TEAD-YAP interaction inhibition; HEK-TIYL cells, TEAD-Gal4/YAP UAS-luciferase luminescence; inhibition, % at 9.12 µM; 1.4% of 640,000 active; in the data active = inhibition above about 32%;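 note: 0% = median of test compound wells and 100% = reference inhibitor wells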
# Starred values were filed as active, the others as inactive. Shown are actives, neighbours in structure and some others; about 3.4% of the full set was active somewhere.
SMILES,GPR151 activ,MITF inh,FBW7 activator,TEAD-YAP block
Cc1c(Cc2ccc3c(c2)OCO3)sc(NC(=O)CCc2ccccc2)c1C(N)=O,2,-12,0,56*
COCC1CCCCN1Cc1nc(-c2ccc(OC)c(OC)c2OC)no1 (centres undefined),1,-8,0,-2
COc1ccc(S(=O)(=O)Nc2cccc(-c3ccc(N4CCCCC4)nn3)c2)cc1C,-3,-10,0,46*
COCCOC(=O)c1[nH]c2c(c1C)C(=O)CC(c1ccco1)C2 (centres undefined),0,5,0,49*
CCOc1cccc(-c2cc(C(=O)N/N=C(\C)c3ccccc3)[nH]n2)c1,-1,21,0,-12
COc1cc(C2CC(c3ccc(Cl)cc3)Nc3ncnn32)cc(OC)c1OC (centres undefined),4,6,0,54*
Cc1ccccc1NC(=O)N1CCN(c2nc(-c3ccc(F)cc3)cs2)CC1,-1,-6,0,-7
Cc1ccc(Cn2cc(CCC(=O)N3CCC(C(N)=O)CC3)c3ccccc32)cc1,-1,3,0,-3
O=C(NCc1nc2ccccc2[nH]1)c1cccc(-c2ccc(N3CCOCC3)nc2)c1,4,3,0,43*
O=[N+]([O-])c1ccccc1C=Nc1cccc(CO)c1,0,-5,0,8
Cc1ccc(NC(=O)c2cccc(Br)c2)c(Br)c1,1,8,2.5*,-52
O=C(Cc1ccc(F)cc1)Nc1cc(-c2cn[nH]c2)ccn1,0,-16,0,82*
OCCCNc1nc2cc(F)ccc2n2ccnc12,-1,3,0,-15
CC(C)(C)c1ccc(/C=C/C(=O)Nc2ccccn2)cc1,-2,-7,0,70*
COc1cccc(-c2nc3sc4c(c3c(=O)n2Cc2ccccc2F)CCCC4)c1,-1,6,0,32*
COc1cc(C(=O)OCC(C)=O)ccc1OCc1c(C)noc1C,-2,9,0,48*
c1cc(-c2ccnc(Nc3ccc(-n4cnc(-c5ccncc5)n4)cc3)n2)cc(N2CCOCC2)c1,-1,-13,0,20
CC(=O)NCc1nnc2n1CCN(C/C=C/C(C)C)CC2,-1,-12,0,-2
C/C(=N\Nc1nc2ccccc2[nH]1)c1cccnc1,1,-4,0,-17
CCCCOc1ccc(C(=O)OCC(=O)c2ccc([N+](=O)[O-])cc2)cc1,-2,-4,0,-8
Cc1ccnc(NC(=O)c2ccc(N3CCCCS3(=O)=O)cc2)c1,-9,1,0,88*
COc1ccc(C2=CC(c3ccc(OC)cc3OC)n3ncnc3N2)cc1 (centres undefined),1,16,0,56*
COc1cccc(CN(C)C(=O)c2cnc3cc(-c4cn[nH]c4)ccn23)c1,-1,-5,0,46*
CCCNc1nc(N2CCN(c3ccccn3)CC2)nc2c1ncn2-c1ccccc1,-1,0,0,40*
CC(=O)Nc1ccc(C(=S)N2CCN(CCO)CC2)cc1,0,7,0,-6
SMILES,GPR151 activ,MITF inh,FBW7 activator,TEAD-YAP block
Cc1c(Cc2ccccc2)c(=O)oc2c(C)c(OCC(=O)OC(C)C)ccc12,0,-2,0,10
O=C(CCc1ccccc1)NN1C(=O)CCC1=O,0,-2,0,-2
O=C(CN(c1ccc(Cl)c(C(F)(F)F)c1)S(=O)(=O)c1ccccc1)NCc1ccccn1,0,7,0,-4
CN1CCN(Cc2cc(COCc3ccccc3)c3cccnc3c2O)CC1,-1,101*,-1,74*
O=C(O)CN1C(=O)c2cccc3c(Cl)cc(Br)c1c23,0,2,0,1
COc1ccc(-c2nc(Nc3ccc(NC(C)=O)cc3)c3ncn(-c4ccccc4)c3n2)cc1,0,10,1,41*
Cc1ccc(NC(=O)c2cc3c(n(-c4ccc(C)cc4)c2=O)CCCC3=O)cc1,-1,0,0,-17
O=C(Nc1ccc(N2CCOCC2)cc1)c1ccco1,-5,9,0,62*
CC1(C)CC(=O)C(C=Nc2ccccc2Br)=C(O)C1,0,0,0,3
O=C1C(=O)c2cc([N+](=O)[O-])ccc2-c2ccc([N+](=O)[O-])cc21,1,15,-1,53*
COCCn1nnnc1CN1CCN(c2cc(Cl)ccc2C)CC1,-1,-3,0,1
Cc1ccc(S(=O)(=O)Cn2nnnc2CN2CCN(c3ccccc3)CC2)cc1,0,-1,0,0
COc1cc(CNCC(C)C)cc(Cl)c1OC,0,20,1,2
Cc1ncn(-c2ccc(Nc3ncc(Cl)c(Nc4ccccc4-c4ncn(C)n4)n3)cc2)n1,0,-3,0,1
Cc1ccc(NN=c2c(=O)c3ccccc3c2=O)cc1,0,27,0,-39
Cc1ccc(C(=O)Nc2cccc(OC(=O)c3cccc(S(=O)(=O)N4CCC(C)CC4)c3)c2)cc1,-3,11,1,68*
O=C(c1cc(-c2cccs2)nc2ccccc12)N1CCCC1,-1,5,0,1
CCOc1ccc(-c2cn3ccsc3n2)cc1,-2,12,0,43*
Brc1ccc2ncnc(NCCc3ccccc3)c2c1,0,9,0,64*
O=C(N/N=C/c1cc(Br)c(O)c(Br)c1)c1cc(O)c(O)c(O)c1,2,90*,0,1
CCOc1ccccc1NC(=O)c1ccc(F)c(S(=O)(=O)N2CCN(c3ccccc3F)CC2)c1,-1,-3,0,1
Cc1csc(NC(=O)c2sc3nc4c(c(C(F)(F)F)c3c2N)CCCC4)n1,1,12,0,65*
COc1ccccc1N=C(NN)c1ccc2ccccc2n1,0,10,0,-32
CC1Cc2cc(-c3cc(CC(=O)NCc4cccnc4)no3)ccc2O1 (centres undefined),0,6,0,34*
Cc1sc2ncn3c(SCC(=O)Nc4cccc(F)c4)nnc3c2c1C,2,9,0,-8
SMILES,GPR151 activ,MITF inh,FBW7 activator,TEAD-YAP block
Cc1c(Cl)cccc1NC(=O)c1ccccc1C(=O)O,1,13,0,8
N/C(=N\N=C/c1ccc(O)cc1)c1ccccn1,-7,29,-1,93*
Cc1c(C(=O)NCc2ccccc2Cl)oc2ccc(S(=O)(=O)N3CCOCC3)cc12,2,4,2.4*,-1
NC(=O)c1ccc(-c2nc(NCCc3ccc(O)cc3)c3ncn(-c4ccccc4)c3n2)cc1,-1,-4,0,66*
Oc1c(C(c2cccc(F)c2)N2CCCCC2)sc2ncnn12 (centres undefined),-1,-10,0,1
CCN(CC)CCCNc1nc2ccccc2c2nc(-c3ccncc3)nn12,-1,-7,0,80*
O=c1c(=NNc2ccccc2)c(=O)c2ccccc12,0,-10,0,-66
CC1=C/C(=C/c2ccco2)C(=O)O1,1,65*,0,1
O=C(CCl)Nc1ccc2c(c1)OC(F)(F)O2,1,15,0,37*
